Results from PubChem BioAssay (Tox21).
Inconclusive results are not listed. The source made the active and inactive calls. Unless noted, calls follow the shape of the dose curve; as a rule, active = well fitted curve in the direction sought with a large enough effect in the repeat runs; inconclusive = weak or mixed curves; inactive = no such curve, though single readings can be large; an effect the other way counts as inactive or inconclusive.

What was measured:
[1] = qHTS assay for small molecules that induce genotoxicity in human embryonic kidney cells expressing luciferase-tagged ATAD5 (AID 651632); also: nearly all actives have a fitted effect of over 15% in size
Outline: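 Increased luciferase signal from ATAD5-tagged reporter cells indicates DNA-damage-driven ATAD5 induction. HEK293T cells are treated for 16 hr at 37C before detection with Amplite.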

[2] = qHTS assay for small molecules that induce genotoxicity in human embryonic kidney cells expressing luciferase-tagged ATAD5 - cell viability (AID 651634; calls by dose curve; also: nearly all actives have a fitted effect of over 25% in size)
Outline: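 Cytotoxicity counterscreen in HEK293T cells bearing an ATAD5-luciferase reporter: live-cell protease activity measured by CellTiter-Fluor fluorescence after 15.5 hr compound exposure.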

[3] = qHTS assay for small molecule disruptors of the mitochondrial membrane potential - cell viability (AID 720634; calls by dose curve;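 also: human HepG2 liver cancer cells; series mostly up to about 83 µM; nearly all actives have a fitted effect of over 20% in size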)
Outline: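 After overnight attachment at 37 C, HepG2 cells received compound or DMSO vehicle for 1 hr. Viability is then taken from ATP-driven luminescence following a 30 min room-temperature CellTiter-Glo step.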

[4] = qHTS assay for small molecule disruptors of the mitochondrial membrane potential (AID 720635)
Outline: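 HepG2 cells (2,000/well) attached overnight at 37C, then took compound for 1 hr at 37C, 5% CO2. Mito-MPS dye was added for 30 min; fluorescence was read at 490/535 nm (monomers) and 540/590 nm (aggregates).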

[5] = qHTS assay to test for compound auto fluorescence at 590 nm (red) in HepG2 cells (AID 720674)
Outline: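 Intrinsic compound fluorescence in the red window (Ex/Em 540/590 nm) is measured in attached HepG2 cells exposed for 1 hr, DMSO vehicle as baseline, benchmarked to Rose Bengal sodium.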

[6] = qHTS assay to test for compound auto fluorescence at 535 nm (green) in HepG2 cells (AID 720675)
[7] = qHTS assay to test for compound auto fluorescence at 460 nm (blue) in HEK293 cells (AID 720678)
Outline: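 Cells were seeded and left to adhere for 4-5 hr at 37C. Compounds were then pin-transferred. After an overnight incubation at 37C under 5% CO2, intrinsic fluorescence at 405/460 nm was measured and referenced to triamterene.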

[8] = qHTS assay to test for compound auto fluorescence at 590 nm (red) in HEK293 cells (AID 720679)
Outline: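 Each well held 2,000 HEK293 cells in medium containing 10% dialyzed FBS. Following 4-5 hr attachment at 37C, 23 nL test compound or DMSO was added; plates sat overnight, and red fluorescence (540/590nm) was recorded.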

[9] = qHTS assay to test for compound auto fluorescence at 535 nm (green) in HEK293 cells (AID 720680)
[10] = qHTS assay to test for compound auto fluorescence at 460 nm (blue) in HEK293 cell free culture (AID 720681)
Outline: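 Test compounds were pinned into cell-free culture medium (DMEM with 10% FBS) and fluorescence was read directly at Ex/Em 405/460 nm. Signals were expressed as fluorescence equivalents of triamterene, with DMSO vehicle as control.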

[11] = qHTS assay to test for compound auto fluorescence at 535 nm (green) in HEK293 cell free culture (AID 720682)
Outline: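 Measurement is a direct plate read of green fluorescence (485 nm in, 535 nm out) after compound addition to serum-supplemented DMEM lacking cells, with fluorescein used to express intensities.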

[12] = qHTS assay to test for compound auto fluorescence at 590 nm (red) in HEK293 cell free culture (AID 720683)
Outline: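 Tox21 10K library compounds were pinned into cell-free DMEM with 10% FBS and fluorescence was read at excitation 540 nm. Activity is expressed as Rose Bengal sodium equivalency.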

[13] = qHTS assay to test for compound auto fluorescence at 590 nm (red) in HepG2 cell free culture (AID 720684)
Outline: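 Measured in medium alone (MEM containing 10% FBS) following pintool addition of compound; emission at 590 nm with 540 nm excitation, referenced to Rose Bengal sodium.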

[14] = qHTS assay to test for compound auto fluorescence at 460 nm (blue) in HepG2 cell free culture (AID 720685)
Outline: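 Compound (23 nL) or DMSO pinned into cell-free MEM with 10% FBS; blue fluorescence read at 405/460 nm excitation/emission, expressed as auto-fluorescence equivalency to triamterene.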

[15] = qHTS assay to test for compound auto fluorescence at 535 nm (green) in HepG2 cell free culture (AID 720686)
[16] = qHTS assay to test for compound auto fluorescence at 460 nm (blue) in HepG2 cells (AID 720687)
Outline: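 Cells (2,000/well in MEM with 10% FBS) attached overnight at 37 C, then were exposed to compound or DMSO for 1 hr at 37 C, 5% CO2. Fluorescence read at Ex/Em 405/460 nm, expressed as triamterene-equivalent signal.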

[17] = target: Glucocorticoid receptor (Homo sapiens) (UniProt P04150); test: qHTS assay to identify small molecule agonists of the glucocorticoid receptor (GR) signaling pathway (AID 720691; active = well fitted activation curve with a large enough effect in the signal ratio in the repeat runs, not every such curve was filed as active; the % refers to the signal ratio)
Outline: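 Agonist mode in a HeLa line carrying a GRE-controlled beta-lactamase reporter. Compounds act for 18 h at 37 C before a 2 h room-temperature FRET substrate step and fluorescence reading.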

[18] = target: Glucocorticoid receptor (Homo sapiens) (UniProt P04150); test: qHTS assay to identify small molecule antagonists of the glucocorticoid receptor (GR) signaling pathway (AID 720692; active = well fitted inhibition curve with a large enough effect in the signal ratio in the repeat runs, not every such curve was filed as active; the % refers to the signal ratio)
Outline: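 Cells plated, rested 4 h at 37 C/5% CO2; compounds in DMSO pin-transferred; dexamethasone added to 5 nM final; 18 h at 37 C; B/G FRET substrate added, 2 h room temperature; fluorescence measured.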

Measured: Potency

Glucocorticoid receptor (Homo sapiens), sequence (P04150 whole entry, looked up): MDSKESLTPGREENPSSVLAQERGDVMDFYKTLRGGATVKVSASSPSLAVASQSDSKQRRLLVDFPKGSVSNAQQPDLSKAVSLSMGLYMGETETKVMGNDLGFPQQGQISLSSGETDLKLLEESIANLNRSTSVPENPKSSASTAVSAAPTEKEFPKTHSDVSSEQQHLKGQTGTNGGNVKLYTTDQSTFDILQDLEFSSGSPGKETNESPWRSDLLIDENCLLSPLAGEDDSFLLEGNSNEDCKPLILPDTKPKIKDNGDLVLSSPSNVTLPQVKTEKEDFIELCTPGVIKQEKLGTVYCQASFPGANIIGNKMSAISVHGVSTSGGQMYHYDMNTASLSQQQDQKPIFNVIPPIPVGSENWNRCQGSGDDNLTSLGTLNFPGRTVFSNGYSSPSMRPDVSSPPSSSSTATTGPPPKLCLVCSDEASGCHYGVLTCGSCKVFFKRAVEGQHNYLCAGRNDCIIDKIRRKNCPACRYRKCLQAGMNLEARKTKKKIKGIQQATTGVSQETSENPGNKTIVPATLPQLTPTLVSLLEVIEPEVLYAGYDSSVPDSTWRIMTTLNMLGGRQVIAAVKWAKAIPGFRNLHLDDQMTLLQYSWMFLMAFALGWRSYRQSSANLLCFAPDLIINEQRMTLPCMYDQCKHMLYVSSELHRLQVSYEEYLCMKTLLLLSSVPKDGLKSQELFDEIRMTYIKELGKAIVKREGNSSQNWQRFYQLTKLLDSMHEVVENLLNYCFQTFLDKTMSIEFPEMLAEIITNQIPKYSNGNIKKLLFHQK

Cn1c(=O)c2c(ncn2CCO)n(C)c1=O
not listed: [17] | [18]
inactive: all other assays above

OCCN1CCOCC1
not listed: [2] | [3] | [4] | [14] | [17] | [18]
inactive: all other assays above

OCC(O)CN1CCN(c2ccccc2)CC1 (stereo not given)
not listed: [10] | [14]
inactive: all other assays above

Cc1ccc(C(=O)O)cc1[N+](=O)[O-]
not listed: [6] | [11] | [17] | [18]
inactive: all other assays above

CN(C)CCCO[C@@H]1[C@H]2OC(C)(C)O[C@H]2O[C@@H]1C(O)CO (stereo not given in full)
not listed: [14] | [15] | [17]
inactive: all other assays above

COc1ccc(CCO)cc1
not listed: [4] | [18]
inactive: all other assays above

CN(C)CCOC(=O)C(c1ccccc1)C1(O)CCCC1 (stereo not given)
not listed: [14]
inactive: all other assays above

N#Cc1ccccc1O
not listed: [4] | [6] | [18]
inactive: all other assays above

ONc1ccccc1
not listed: [3] | [4] | [6] | [18]
inactive: all other assays above
